High-throughput results (PubChem)
Mtb BioA inh – M. tuberculosis BioA enzyme inhibitors, primary screen, biochemical, plate reader, single point, HTS. 7,8-diaminopelargonic acid synthase BioA (Mycobacterium tuberculosis). purified M. tuberculosis BioA enzyme. inhibition, % at 9.99 µM. actives 0.096% (n = 360,000). AID 602481, 2012; in the data active means inhibition above about 40%
Rv3671c inh – Rv3671c serine protease inhibitors, primary screen, biochemical, fluorescence polarization, M. tuberculosis H37Rv; P9WHR9; inhibition, % at 5.96 µM; actives 0.048% (n = 320,000); AID 2606, 2010; in the data active means inhibition above about 38%;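 further: extracellular domain of Rv3671c used as enzyme; 0% = enzyme with DMSO and 100% = no enzyme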
RecA intein inh – Mtb RecA intein splicing inhibitors, primary screen, biochemical, fluorescence, HTS; Protein RecA (Mycobacterium tuberculosis (strain ATCC 25618 / H37Rv)), P9WHJ3; cell-free RecA intein splicing; inhibition, % (no concentration beside the values); actives 0.75% (n = 290,000); in the data active means inhibition above about 30%;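 further: 0% = vehicle wells and 100% = reference inhibitor control wells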
UGM FP inh – M. tuberculosis UGM enzyme inhibitors, primary screen, biochemical, fluorescence polarization, single point; actives 0.06% (n = 320,000); purified UGM, fluorescence polarization probe displacement; inhibition, % at 10 µM; in the data active means inhibition above about 10%, passing the limit was not always enough
Target sequence (P9WIQ1 whole entry, looked up): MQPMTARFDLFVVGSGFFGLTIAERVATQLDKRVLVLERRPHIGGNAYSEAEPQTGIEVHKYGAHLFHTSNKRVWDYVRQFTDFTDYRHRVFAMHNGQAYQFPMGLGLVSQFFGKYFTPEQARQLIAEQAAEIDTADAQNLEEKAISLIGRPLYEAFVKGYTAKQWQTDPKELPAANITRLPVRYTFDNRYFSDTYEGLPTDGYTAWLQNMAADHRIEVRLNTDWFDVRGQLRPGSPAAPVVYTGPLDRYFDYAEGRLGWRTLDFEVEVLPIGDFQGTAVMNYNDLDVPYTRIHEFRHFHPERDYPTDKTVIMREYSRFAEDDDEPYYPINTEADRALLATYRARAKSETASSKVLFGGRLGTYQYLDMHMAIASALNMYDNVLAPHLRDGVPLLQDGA
TcdB inh – TcdB glycohydrolase inhibitors, primary screen, biochemical, single point, plate reader | inhibition, % at 9.99 µM | actives 0.24% (n = 350,000) | AID 652162, 2013 | Toxin B (Clostridioides difficile), P18177 | TcdB glycohydrolase enzymatic assay; in the data active means inhibition above about 10%
FadD28 binding – inhibitors of FadD28 bisubstrate probe binding, primary screen, biochemical, fluorescence polarization, single point; Mycobacterium tuberculosis FadD28 fatty-acid-AMP ligase; inhibition, % at 12.5 µM; actives 0.22% (n = 360,000); AID 588549, 2011; in the data active means inhibition above about 8.5%, passing the limit was not always enough
GFP chromo cs – counter-screen: blocks GFP chromophore formation, dose response, counter-screen, biochemical, fluorescence, homogeneous. shares compounds with RecA intein inh. cell-free GFP chromophore formation. EC50, µM. actives 83% (n = 2,100). AID 434968, 2010; call rule not given here
* hit, by the source's call; ? = inconclusive; . = not tested or not shown. Only some compounds are listed: those with a hit (about 0.9% of all), similar ones and a draw of the others.

SMILES	Mtb BioA inh	Rv3671c inh	RecA intein inh	UGM FP inh	TcdB inh	FadD28 binding	GFP chromo cs
CC(=O)n1cc(N(C(=O)CCl)c2ccc(C)cc2)c2ccccc21	-1	-3	91*	-1	0	-3	1.7*
O=C(C[C@H]1C=C[C@@H](NC(=O)C2CCOCC2)[C@H](CO)O1)NCC1CC1	-1	.	.	.	0	.	.
COc1ccc(CNC(=O)c2c(C)oc3c2C(=O)c2ccccc2C3=O)cc1	-1	-32	58*	-1	-1	3	23*
Cc1[nH]c2ccc(F)cc2c1CCN(Cc1cccnc1)C(=S)Nc1ccc(F)cc1	0	18	40*	-5	0	0	>38
Cc1ccc(CS(=O)(=O)c2ncc(Cl)c(C(=O)Nc3ccc(OC(F)F)cc3)n2)cc1	0	-45	14	0	0	-2	.
O=c1ccc2ccc(O)cc2o1	3	.	.	.	0	-4	.
CCS(=O)(=O)c1ncc(Cl)c(C(=O)Nc2ccc(C)cc2)n1	-4	-1	65*	-1	1	-3	23*
COc1ccc(N(Cc2cc(=O)[nH]c3ccccc23)C(=O)CCl)cc1	0	7	.	-1	1	-1	15*
Cc1ccc(-n2nc(C)c3c2OC(N)=C(C#N)C3c2cccs2)cc1 (stereo not given)	-1	-79	65*	3	.	-2	5*
CC(=O)Oc1ccc2c(=O)oc(-c3ccccc3C)nc2c1	1	0	33*	-1	3	-4	>38
CC(=O)Nc1ccc(NC(=O)c2nc(S(=O)(=O)Cc3ccccc3)ncc2Cl)cc1	2	-3	40*	-1	2	-4	26*
CCOC1(OCC)C(c2ccc(Cl)cc2)C(C#N)(C#N)C1(OCC)OCC (stereo not given)	1	-7	56*	0	.	-3	>38
COc1ccc(/C=C2\SC(=O)N(CC(=O)Nc3ccc(F)cc3)C2=O)cc1O	-1	-5	2	1	1	-1	.
COc1ccc(C(C(=O)NC2CCCCC2)N(C(=O)CCl)c2ccc(Cl)cc2)cc1 (stereo not given)	-1	-4	67*	-1	.	-2	?
COc1cccc(NC(=O)CSc2c3c(nc4ccccc24)CCCC3)c1	.	-13	70*	1	.	-6	24*
O=C(CCCc1ccccc1)NCCc1ccccc1	2	-8	-1	-1	2	-3	.
Cc1noc(C)c1S(=O)(=O)Nc1ccc2c(c1)CC(=O)N([C@H](C)CO)C[C@@H](C)[C@@H](CN(C)Cc1ccc(-c3ccccc3)cc1)O2	.	.	.	.	0	.	.
O=C(C[C@H]1CC[C@H]2[C@@H](COC[C@@H](O)CN2Cc2ccncc2)O1)NCc1ccccc1Cl	-5	.	.	.	2	.	.
COc1cccc(C(c2c(C)[nH]n(-c3ccccc3)c2=O)c2c(C)[nH]n(-c3ccccc3)c2=O)c1O	.	-179	66*	-1	-1	-1	1.5*
CC(C)(C)OC(=O)N1CC=C2C(C#N)=C(N)C(C#N)(C#N)C(c3cccs3)C2C1 (stereo not given)	-2	-7	53*	-2	.	-3	10*
Cc1ccc(S(=O)(=O)Nc2ccc3c(c2)C(=O)N([C@H](C)CO)C[C@@H](C)[C@H](CN(C)Cc2ccncc2)OCCCC[C@@H](C)O3)cc1	0	.	.	.	2	.	.
COc1ccccc1CN1C[C@@H](C)[C@H](OC)CN(C)C(=O)c2ccc(NC(C)=O)cc2OC[C@@H]1C	0	.	.	.	0	.	.
COc1ccc(NC(=O)Cc2c[nH]c3ccccc23)cc1S(=O)(=O)N1CCOCC1	.	3	0	3	1	6	.
CCOc1ccc(/C=N/n2nnnc2N)cc1O	1	6	-4	3	19*	-1	.
C(=N\Nc1nc2ccccc2[nH]1)/c1ccccc1	-1	9	-16	-3	2	-2	.
O=C(NNC(=S)NC(=O)c1cccnc1)c1ccccc1	-1	19	-1	2	.	1	.
C=C(C)C(O)Cc1c(OC)ccc(C(=O)/C=C/c2ccc(O)cc2)c1O (stereo not given)	-1	-6	.	.	0	-6	.
